# Measurements as given in the emibetuzumab library of Makowski et al. (2022).
# This is one part of the list. No count for the full screen is at hand.
# B1: VH:VL chains; a variant is named by its letters at X, in order (parent)
# chain 1: QVQLVQSGAEVKKPGASVKVSCKASGYTFTDYXMHWVRQAPGQGLEWMGXVNPNXXXTTYNQKFEGRVTMTTDTSTSTAYMELRSLRSDDTAVYYCARXNXLDXWGQGTTVTVSS
# chain 2: DIQMTQSPSSLSASVGDRVTITCSVSSSVSSIYLHWYQQKPGKAPKLLIYSTSNLASGVPSRFSGSGSGTDFTLTISSLQPEDFATYYCQVYSGYPLTFGGGTKVEIK
# Variants of: B1
# Assay: yeast display scFab, FACS + sequencing
# Conditions: with MET
# In short: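 For FACS, yeast displaying a heavy-chain CDR mutant scFab library were labelled with 1 nM HGFR-Fc and anti-Myc (PBSB, 1% milk, 3 h, room temperature), and the top 50% antigen-positive cells were gated. Input and round-3 sorted populations were deep sequenced in two replicates. The binding call was positive for sequences occurring in both antigen-positive samples and negative for sequences occurring only in input.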
row,Variant,antigen binding call
1,SGRGNSVD,no binding
2,VEEEGDVA,no binding
3,STEEGDWV,no binding
4,AEGTNAGD,no binding
5,VETGNDAV,no binding
6,FRERNAAA,no binding
7,FRGRGALA,binds
8,FRERGAAA,binds
9,YRERGSAA,binds
10,FEEGTDWY,no binding
11,DGGKNDAV,no binding
12,YRAGGFGS,binds
13,SRARDFGY,no binding
14,YRARSFGD,no binding
15,DRAGDAGY,no binding
16,YRAGGFGY,binds
17,YAAGSFGY,no binding
18,YRAGGAGY,binds
19,YRARSFGS,binds
20,YGETGFGS,no binding
21,SEARSSGF,no binding
22,YATEAFSD,no binding
23,YAKGDDAS,no binding
24,DEGGGDGA,no binding

row,Variant,antigen binding call
1,DAGKSDWY,no binding
2,YAEESDVA,no binding
3,DTGTGALV,no binding
4,YRAGGYGY,binds
5,YRARGAGY,binds
6,YRARGSGY,binds
7,YRARGYVY,no binding
8,YRAGGVGS,binds
9,DTKAADWY,no binding
10,VKEGGDVV,no binding
11,YGRTSAAV,no binding
12,YKGKDSSV,binds
13,YKRESSSV,binds
14,YAGKDDWV,no binding
15,YERESAAV,no binding
16,YKRESAAV,binds
17,VEGTSSSV,no binding
18,FEGGTDVV,no binding
19,YKGRGAGF,binds
20,YKGRGAAF,binds
21,YKGRGYGF,no binding
22,YKGRGSAF,binds
23,DAGRSDLV chain 1 R67H,no binding
24,SAGEGDVY,no binding

row,Variant,antigen binding call
1,FAKEGFWD,no binding
2,VRERGDGV,no binding
3,VRTRGSGV,binds
4,VETEGSGV,no binding
5,VETRSSSV,no binding
6,VRTRSSGV,binds
7,VRTADVGV,no binding
8,DGGTNAGD,no binding
9,YREKGSSV,binds
10,DREEGSSA,no binding
11,YTTGGSSA,no binding
12,YTEKGVGV,no binding
13,DATGGSSV,no binding
14,VAEKGSSA,no binding
15,YRTGGSSV,binds
16,YREKGSSA,binds
17,DTKRTAVA,no binding
18,ATTKSAGD,no binding
19,YRRGGAGV,binds
20,YRRGGFGV,binds
21,DARGGFGV,no binding
22,YRRGGVGV,binds
23,DREEGVGV,no binding
24,YRGKDVGV,binds

row,Variant,antigen binding call
1,YRRGSVGV,no binding
2,VEGGGDVV,no binding
3,SEEEGASV,no binding
4,YKARGAWD,binds
5,YAARGAWD,no binding
6,YKAGGAWD,binds
7,DKEGGSLV,no binding
8,YKARGSLY,binds
9,YKGRGALY,binds
10,YKGRAALY,no binding
11,SKERGSLV,no binding
12,YKARGSLV,binds
13,YKGRGSLY,binds
14,ATGRADWA,no binding
15,VTETGDSV,no binding
16,YTGEDDVY,no binding
17,YRGKASGD,binds
18,YRGKAAGD,binds
19,YAGKSAGD,no binding
20,YTGTSAGD,no binding
21,FRRKDDWA,no binding
22,YRRRGSWA,binds
23,FRRRGAWA,binds
24,YRRRGAWA,binds

row,Variant,antigen binding call
1,YRRRGYWA,binds
2,ATGEDDVY,no binding
3,DEGGTDGY,no binding
4,FARKGDGV,no binding
5,YRRRGVWA,binds
6,YRRRGDWA,binds
7,YRREGDWA,no binding
8,SARRGDWA,no binding
9,DATGGDGV,no binding
10,FAGRGALD,no binding
11,FARGGDAV,no binding
12,FRRRGAAD,binds
13,FRRGGSAF,binds
14,FRRRGAVD,binds
15,FRRRGALD,binds
16,FARKSYGA,no binding
17,AETKGDGV,no binding
18,YGTATFLV,no binding
19,VRTKDFSY,no binding
20,FGATSFSV,no binding
21,FAGGDYGS,no binding
22,DTAGDAVV,no binding
23,FRRRGSAD,binds
24,YRRRGSAD,binds

row,Variant,antigen binding call
1,FARGGSAD,no binding
2,DARGGSAD,no binding
3,FRRGGSAD,binds
4,YRAKGSVD,binds
5,YRRKGSVD,binds
6,DRAGDSVD,no binding
7,YRAGDSVD,binds
8,YAGTGAVA,no binding
9,FKGKGAVA,no binding
10,SKGKGAVA,no binding
11,YKGKGAVA,binds
12,VKGAGSVV,no binding
13,YKTGNDVA,no binding
14,YKGKGSVV,binds
15,FKGRGAVD,binds
16,YTTGGAVA,no binding
17,YKTRSAVA,binds
18,DTKAASWA,no binding
19,FKGEGDVA,no binding
20,FKAGGAVA,binds
21,YKGKGSVA,binds
22,AATGSAWA,no binding
23,DAARGAGD,no binding
24,DRTTNAGD,no binding

row,Variant,antigen binding call
1,DAGGGAGD,no binding
2,DRGEGAGD chain 1 G42D,binds
3,DAGEAAGD,no binding
4,DKGGAAGD,no binding
5,DRAGGAGD,binds
6,FRGGSAVD,binds
7,DRGGSAGD,binds
8,DRGRDAGD,no binding
9,VRGGSDVD,no binding
10,FAGRDVGV,no binding
11,SGKGGSAY,no binding
12,FRKGSAVD,binds
13,FRGADFGD,no binding
14,FRGGSAGD,binds
15,FTGGAAGD,no binding
16,DAGGADAY,no binding
17,FTGGASGV chain 1 V111I,no binding
18,YKAKGASV,binds
19,VKGRGASV,binds
20,VEGTSASV,no binding
21,YEGGGFSV,no binding
22,YGGGGASV,binds
23,YGGGGDVV,no binding
24,YKGRGASV,binds

row,Variant,antigen binding call
1,YKAGDVSV,no binding
2,VKGRAFSV,no binding
3,SEEGTDWY,no binding
4,DAGGAAAD,no binding
5,YEGTGAGA,no binding
6,YKGRGASA,binds
7,YKGRGASD,binds
8,VKGRSDWV,no binding
9,VKGRSFLV,no binding
10,YAGRGASA,no binding
11,YKGRSASV,binds
12,YKRRSASA,binds
13,FKRRSVGA,no binding
14,YAGRGDSA,no binding
15,VERGTYGV,no binding
16,AKTKSDWV,no binding
17,VTTRDDSD,no binding
18,VAGTGDWY,no binding
19,DTEGDAGD,no binding
20,VTGESDWY,no binding
21,FRGKGSGV,binds
22,FRGKGFGV,no binding
23,FRGEGFSV,no binding
24,FRGGGFVV,no binding

row,Variant,antigen binding call
1,VTGEGALV,no binding
2,FRKGGSGV,binds
3,FRGGGSGV,binds
4,FRGEGALV,binds
5,FRGGGVGV,binds
6,ARGEGSGV,no binding
7,FAGEGAGV,no binding
8,FKGGNVGV,no binding
9,VRGGGVGV,no binding
10,FRGEGSGV,binds
11,FRGGSSGV,binds
12,STEGGSVY,no binding
13,SKTKSDWA,no binding
14,SGEGGAVA,no binding
15,DEAGGDGY,no binding
16,YRRGSALY,binds
17,YRRGDSLY,binds
18,YRKESAVY,binds
19,YRRGSSLY,binds
